These results are taken from ChEMBL document CHEMBL3988442, “University of Dundee, Small-Polar-MMV Screening Library” (2021).

For part of these data: Potency and affinity values are given separately.

Holding throughout (design): scale not given: direction of the effect not stated beside the values
Test [1] addresses Protein translocase subunit SecA (Escherichia coli (strain K12)) (UniProt P10408). Briefly: Assay to Identify E. coli SecA ATPase Inhibitors. In kind it is functional. As to conditions: 30 µM.
Test [2] has as its target T1, Ubiquitin-activating enzyme e1, putative (Leishmania donovani (strain BPK282A1)) (UniProt E9BSI1).
T1 sequence (whole entry): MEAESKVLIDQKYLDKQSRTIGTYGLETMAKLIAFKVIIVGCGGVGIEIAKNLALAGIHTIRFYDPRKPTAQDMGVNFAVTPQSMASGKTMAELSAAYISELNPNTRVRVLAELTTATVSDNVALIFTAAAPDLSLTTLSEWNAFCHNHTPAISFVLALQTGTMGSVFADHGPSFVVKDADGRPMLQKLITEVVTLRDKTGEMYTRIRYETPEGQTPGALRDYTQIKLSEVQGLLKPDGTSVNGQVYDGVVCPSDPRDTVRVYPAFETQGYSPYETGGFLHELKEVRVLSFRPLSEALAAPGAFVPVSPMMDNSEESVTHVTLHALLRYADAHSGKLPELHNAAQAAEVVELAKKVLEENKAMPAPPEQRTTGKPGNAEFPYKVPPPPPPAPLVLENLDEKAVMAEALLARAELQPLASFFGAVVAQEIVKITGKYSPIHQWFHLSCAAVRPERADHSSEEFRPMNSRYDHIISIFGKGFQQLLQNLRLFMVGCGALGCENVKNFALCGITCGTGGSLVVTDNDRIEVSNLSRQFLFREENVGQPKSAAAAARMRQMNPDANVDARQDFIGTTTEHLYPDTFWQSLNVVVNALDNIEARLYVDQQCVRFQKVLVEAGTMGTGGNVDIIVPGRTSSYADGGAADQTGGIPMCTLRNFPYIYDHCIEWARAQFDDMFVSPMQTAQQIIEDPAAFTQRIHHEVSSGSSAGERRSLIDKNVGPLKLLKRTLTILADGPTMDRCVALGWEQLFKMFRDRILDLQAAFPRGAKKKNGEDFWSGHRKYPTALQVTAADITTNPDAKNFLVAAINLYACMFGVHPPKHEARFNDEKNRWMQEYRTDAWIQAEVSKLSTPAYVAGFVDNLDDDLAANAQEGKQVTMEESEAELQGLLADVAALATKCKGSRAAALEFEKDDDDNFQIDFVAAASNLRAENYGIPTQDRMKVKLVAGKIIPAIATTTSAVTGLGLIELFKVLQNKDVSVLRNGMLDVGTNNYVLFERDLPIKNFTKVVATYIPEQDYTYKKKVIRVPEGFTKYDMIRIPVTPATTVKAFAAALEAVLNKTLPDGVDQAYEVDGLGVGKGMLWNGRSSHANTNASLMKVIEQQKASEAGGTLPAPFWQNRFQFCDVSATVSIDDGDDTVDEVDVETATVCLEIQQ
Briefly: Leishmania donovani Ubiquitin Activating Enzyme (LdE1). In kind it is functional. The note with it: 30 µM.

Test [3] concerns the target Sialic acid-binding Ig-like lectin 9 (Homo sapiens) (UniProt Q9Y336). The test is described as follows: Hs-Siglec9 ALPHAscreen SOP 20170721. As to conditions: 10 µM. For orientation: Alpha assays give light when donor and acceptor beads are brought close together.
Another test has as its system Trypanosoma cruzi. The test is described as follows: Trypanosoma cruzi phosphomannomutase and mannose-1-phosphate guanylyltransferase assay. The note with it: 10 µM. In kind it is functional.
Test [4] concerns the target T2, Arginase-2, mitochondrial (Homo sapiens) (UniProt P78540).
T2 sequence (whole entry): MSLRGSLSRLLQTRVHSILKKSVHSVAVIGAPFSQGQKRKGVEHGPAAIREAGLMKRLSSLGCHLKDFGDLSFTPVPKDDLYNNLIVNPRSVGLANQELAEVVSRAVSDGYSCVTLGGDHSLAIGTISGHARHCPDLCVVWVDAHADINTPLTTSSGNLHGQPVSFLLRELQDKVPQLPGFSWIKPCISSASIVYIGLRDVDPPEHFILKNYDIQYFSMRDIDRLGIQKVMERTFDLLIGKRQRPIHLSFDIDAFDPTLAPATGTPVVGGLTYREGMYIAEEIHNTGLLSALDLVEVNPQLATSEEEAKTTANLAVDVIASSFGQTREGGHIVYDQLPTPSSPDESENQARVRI
The test is described as follows: in vitro enzyme assay to detect the production of urea directly proportional to the activity of Arginase II. Also: in the data most compounds retested in dose-response had high values. As to conditions: 33.3 µM. The test is classed as functional.

The target in test [5] is T3, Proteasome subunit beta (Trypanosoma cruzi) (UniProt O96673).
T3 sequence (whole entry): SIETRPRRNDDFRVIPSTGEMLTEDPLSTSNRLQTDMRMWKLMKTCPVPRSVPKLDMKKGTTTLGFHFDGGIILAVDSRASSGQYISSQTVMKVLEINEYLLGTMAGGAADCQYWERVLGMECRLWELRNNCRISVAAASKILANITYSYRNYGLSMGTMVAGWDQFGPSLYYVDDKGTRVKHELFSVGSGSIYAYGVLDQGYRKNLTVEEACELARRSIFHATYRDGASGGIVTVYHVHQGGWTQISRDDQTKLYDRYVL
Briefly: Trypanosoma cruzi proteasome chymotrypsin-like activity (TcProtChymo) assay. Also: in the data most compounds retested in dose-response had high values. The test is classed as functional. The note with it: 9.37 µM.

The species entered for a further test is Homo sapiens. The test is described as follows: To identify inhibition of the IFN signalling (Jak-Stat) pathway via expression of an eGFP reporter gene under the control of an IFN-stimulated response element (ISRE) containing MxA promoter. In kind it is functional. As to conditions: 30 µM. For orientation: A reporter such as luciferase makes a cellular process visible.

The target in test [6] is T4, Tyrosyl-tRNA synthetase, putative (Trypanosoma cruzi (strain CL Brener)) (UniProt Q4DSP6).
T4 sequence (whole entry): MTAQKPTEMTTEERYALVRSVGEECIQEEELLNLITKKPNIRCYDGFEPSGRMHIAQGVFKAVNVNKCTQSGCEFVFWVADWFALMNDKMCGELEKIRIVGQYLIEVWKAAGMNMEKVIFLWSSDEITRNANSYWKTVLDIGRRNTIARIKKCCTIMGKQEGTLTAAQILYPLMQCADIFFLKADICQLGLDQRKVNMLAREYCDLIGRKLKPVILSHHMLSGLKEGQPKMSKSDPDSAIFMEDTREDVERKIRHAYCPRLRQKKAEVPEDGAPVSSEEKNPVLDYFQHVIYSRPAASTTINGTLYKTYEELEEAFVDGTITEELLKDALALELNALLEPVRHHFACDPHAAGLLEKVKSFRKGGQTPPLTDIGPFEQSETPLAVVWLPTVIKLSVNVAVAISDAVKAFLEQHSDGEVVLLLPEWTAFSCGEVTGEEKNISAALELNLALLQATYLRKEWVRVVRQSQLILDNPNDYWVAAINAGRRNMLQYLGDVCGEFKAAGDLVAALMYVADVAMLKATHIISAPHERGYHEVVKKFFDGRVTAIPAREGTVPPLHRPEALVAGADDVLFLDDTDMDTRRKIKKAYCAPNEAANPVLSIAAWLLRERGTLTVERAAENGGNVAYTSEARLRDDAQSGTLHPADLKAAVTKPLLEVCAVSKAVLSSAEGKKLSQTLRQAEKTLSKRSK
Briefly: Trypanosoma cruzi tyrosyl tRNA synthetase (TcYRS) _High Tyrosine SOP. Also: in the data most compounds retested in dose-response had high values. As to conditions: 30 µM. In kind it is functional.

Test [7] deals with T4, Tyrosyl-tRNA synthetase, putative (Trypanosoma cruzi (strain CL Brener)). The test is described as follows: Trypanosoma cruzi tyrosyl tRNA synthetase (TcYRS) SOP. In kind it is functional. The note with it: 30 µM.
Test [8] addresses Chromo domain-containing protein 1 (Saccharomyces cerevisiae (strain ATCC 204508 / S288c) (Baker's yeast)) (UniProt P32657). Briefly: ScCHD-1 Enzyme Inhibition Assay. Also: in the data most compounds retested in dose-response had high values. The test is classed as functional. The note with it: 30 µM.

Chain of Chromo domain-containing protein 1 (Saccharomyces cerevisiae (strain ATCC 204508 / S288c) (Baker's yeast)) (P32657 whole entry, the tested form may be a part): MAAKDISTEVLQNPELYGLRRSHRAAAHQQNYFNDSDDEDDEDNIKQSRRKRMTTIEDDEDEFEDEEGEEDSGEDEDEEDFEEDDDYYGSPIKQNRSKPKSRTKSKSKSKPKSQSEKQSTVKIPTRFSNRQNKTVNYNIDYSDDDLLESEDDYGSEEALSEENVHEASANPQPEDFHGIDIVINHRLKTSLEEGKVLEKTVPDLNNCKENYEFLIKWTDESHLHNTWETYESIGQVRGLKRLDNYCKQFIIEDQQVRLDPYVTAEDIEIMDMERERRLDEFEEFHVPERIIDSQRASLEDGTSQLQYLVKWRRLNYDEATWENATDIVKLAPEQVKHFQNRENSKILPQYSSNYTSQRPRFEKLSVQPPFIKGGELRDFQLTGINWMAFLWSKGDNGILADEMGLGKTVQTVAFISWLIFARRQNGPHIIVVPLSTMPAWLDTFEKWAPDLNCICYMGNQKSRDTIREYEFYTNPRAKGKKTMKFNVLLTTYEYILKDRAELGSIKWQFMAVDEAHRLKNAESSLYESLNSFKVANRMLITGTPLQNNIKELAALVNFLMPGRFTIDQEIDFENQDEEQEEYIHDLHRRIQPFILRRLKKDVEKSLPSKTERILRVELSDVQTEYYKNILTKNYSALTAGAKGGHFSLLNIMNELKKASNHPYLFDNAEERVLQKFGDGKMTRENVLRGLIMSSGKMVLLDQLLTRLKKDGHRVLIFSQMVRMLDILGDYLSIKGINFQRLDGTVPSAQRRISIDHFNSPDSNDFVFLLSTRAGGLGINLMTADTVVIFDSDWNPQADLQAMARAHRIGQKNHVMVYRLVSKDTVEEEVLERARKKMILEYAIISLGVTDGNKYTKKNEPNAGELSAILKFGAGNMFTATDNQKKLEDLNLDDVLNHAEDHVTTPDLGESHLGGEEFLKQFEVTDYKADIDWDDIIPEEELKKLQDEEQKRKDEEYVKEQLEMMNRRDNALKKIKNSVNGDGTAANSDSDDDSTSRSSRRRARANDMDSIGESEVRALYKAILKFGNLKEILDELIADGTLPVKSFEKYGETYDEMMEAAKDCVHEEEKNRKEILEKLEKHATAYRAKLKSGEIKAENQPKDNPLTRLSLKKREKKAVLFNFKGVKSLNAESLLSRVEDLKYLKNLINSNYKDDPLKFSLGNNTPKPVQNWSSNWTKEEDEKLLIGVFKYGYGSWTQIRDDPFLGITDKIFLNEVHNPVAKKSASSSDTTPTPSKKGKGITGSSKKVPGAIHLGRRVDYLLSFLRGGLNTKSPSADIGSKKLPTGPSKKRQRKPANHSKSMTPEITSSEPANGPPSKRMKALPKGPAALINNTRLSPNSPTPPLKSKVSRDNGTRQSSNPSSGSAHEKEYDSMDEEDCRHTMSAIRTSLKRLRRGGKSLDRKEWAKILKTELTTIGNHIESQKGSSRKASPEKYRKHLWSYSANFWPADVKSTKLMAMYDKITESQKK
Chain of Sialic acid-binding Ig-like lectin 9 (Homo sapiens) (Q9Y336 whole entry): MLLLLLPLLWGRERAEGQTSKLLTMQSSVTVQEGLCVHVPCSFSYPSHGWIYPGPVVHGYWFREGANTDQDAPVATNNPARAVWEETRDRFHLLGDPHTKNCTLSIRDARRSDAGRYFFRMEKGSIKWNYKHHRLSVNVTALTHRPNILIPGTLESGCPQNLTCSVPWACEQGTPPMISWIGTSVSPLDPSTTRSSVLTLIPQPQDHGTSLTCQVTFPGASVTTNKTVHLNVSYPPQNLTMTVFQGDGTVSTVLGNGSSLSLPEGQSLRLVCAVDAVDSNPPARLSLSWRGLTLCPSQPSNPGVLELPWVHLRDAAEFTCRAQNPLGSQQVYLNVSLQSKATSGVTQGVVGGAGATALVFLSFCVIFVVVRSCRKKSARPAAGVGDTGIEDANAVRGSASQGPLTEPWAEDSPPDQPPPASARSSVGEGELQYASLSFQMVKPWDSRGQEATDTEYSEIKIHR
Chain of Protein translocase subunit SecA (Escherichia coli (strain K12)) (P10408 whole entry): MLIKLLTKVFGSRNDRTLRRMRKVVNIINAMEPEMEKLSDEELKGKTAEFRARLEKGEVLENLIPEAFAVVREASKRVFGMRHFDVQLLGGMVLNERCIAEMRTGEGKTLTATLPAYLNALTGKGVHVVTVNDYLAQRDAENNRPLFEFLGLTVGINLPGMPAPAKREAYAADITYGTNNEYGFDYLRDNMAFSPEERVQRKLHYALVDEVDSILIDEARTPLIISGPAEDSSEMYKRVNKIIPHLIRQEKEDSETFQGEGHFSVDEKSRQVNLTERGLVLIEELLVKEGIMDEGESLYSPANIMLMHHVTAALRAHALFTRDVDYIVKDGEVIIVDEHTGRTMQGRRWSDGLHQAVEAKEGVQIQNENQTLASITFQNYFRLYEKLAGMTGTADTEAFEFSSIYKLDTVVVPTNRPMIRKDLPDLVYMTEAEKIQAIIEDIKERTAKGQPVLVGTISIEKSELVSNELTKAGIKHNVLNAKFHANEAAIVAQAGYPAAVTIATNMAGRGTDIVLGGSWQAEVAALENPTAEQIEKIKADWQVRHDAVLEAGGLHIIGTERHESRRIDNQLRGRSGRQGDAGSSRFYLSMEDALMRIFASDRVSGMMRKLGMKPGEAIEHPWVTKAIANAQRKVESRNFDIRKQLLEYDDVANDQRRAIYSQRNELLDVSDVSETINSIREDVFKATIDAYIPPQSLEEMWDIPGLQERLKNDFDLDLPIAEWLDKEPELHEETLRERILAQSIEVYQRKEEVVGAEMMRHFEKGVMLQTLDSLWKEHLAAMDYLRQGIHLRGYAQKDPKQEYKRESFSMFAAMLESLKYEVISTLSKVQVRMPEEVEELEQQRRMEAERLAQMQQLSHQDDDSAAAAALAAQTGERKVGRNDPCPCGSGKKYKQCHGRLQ

For the compound `Cc1nc(CN2CCN(Cc3nccn3C)CC2)no1`, the Percent Effect in test [1] was -4.99%; in test [2], 8%; in test [3], -1.66%; in the test with Trypanosoma cruzi it was 3.21%; in test [4] it was -1.77%; in [5], 4.16%. Also, the Percent Effect is 11.1% in the test filed under Homo sapiens, 5.79% in test [6], 15.4% in test [7] and -11.3% in [8].

For the compound `Cc1cc(C)n(CC2CCCN2CCCS(N)(=O)=O)n1` (stereo not given), the Percent Effect in test [1] is -1.45%; in [2], 10.3%; in [3], -5.77%; in the test with Trypanosoma cruzi, 7.61%; in test [4], 4.1%; in [5], 18.3%. For the same compound, the Percent Effect was 20.4% in the test listed under Homo sapiens, 3.35% in test [6], 18.1% in [7] and -2.57% in test [8].

For `COCCN1CC(C(=O)NCc2ccnc(-n3cccn3)c2)CC1=O` (stereo not given), the Percent Effect in test [1] is -3.79%; in test [2] it was -5.13%; in [3] it was -5.84%; in the test on Trypanosoma cruzi, -1.22%; in test [4], 3.28%; in test [5] it was -1.79%. Moreover, the Percent Effect in the test listed under Homo sapiens was 23.2%; in test [6] it was -2.39%; in test [7] it was -3.61%; in test [8], 6.47%.

`CN(C)Cc1ccc(C2CCCCN2C(=O)c2cc(C3CC3)n[nH]2)cc1` (stereo not given): the Percent Effect in test [1] is -11.5%; in [2], -2.7%; in [3], 0.279%; in the test on Trypanosoma cruzi it was -2.23%; in test [4], -1.05%; in test [5] it was 11.3%. The Percent Effect is 19.7% in the test listed under Homo sapiens, 5.85% in test [6], 9.76% in [7] and -0.312% in [8].

As for `CN(Cc1cn2ccccc2c1C#N)C1CCCN(c2cccnn2)C1` (stereo not given), the Percent Effect in [1] is -1.94%; in test [2], -15.6%; in test [3], 10.5%; with Trypanosoma cruzi it was 1.31%; in test [4], -3.07%; in [5], 13.7%. Further, the Percent Effect in the test filed under Homo sapiens is 6.2%; in test [6], 13.7%; in test [7], 9.41%; in test [8], -7.9%.

Turning to `Cc1nccn1Cc1nnc(C2CCCN(Cc3cccnc3)C2)n1C` (stereo not given), the Percent Effect is -4.77% in [1]; 16.2% in [2]; 4.69% in test [3]; 5.53% in the test on Trypanosoma cruzi; -6.64% in test [4]; 12.3% in test [5]. Besides, the Percent Effect in the test filed under Homo sapiens was 5.04%; in [6] it was 9.04%; in test [7], 14.6%; in [8], -2.63%.

For `CC(C)n1ccnc1C1CCN(C(=O)C2COc3ccccc3O2)CC1` (stereo not given), the Percent Effect in test [1] was -9.12%; in [2], 5.41%; in test [3], 10.4%; with Trypanosoma cruzi it was 7.08%; in test [4], 12.9%; in test [5], 13.2%. In addition, the Percent Effect in the test filed under Homo sapiens was -5.55%; in test [6] it was 7.98%; in [7] it was 14.6%; in test [8], -3.02%.

Take `Cc1nc(C)n(CC2CCCN2Cc2ccn(-c3ccccc3)n2)n1` (stereo not given): the Percent Effect in test [1] is 0.0578%; in [2] it was -20.8%; in test [3], 13.8%; with Trypanosoma cruzi, 0.933%; in [4] it was -4.3%; in test [5], 4.04%. For the same compound, the Percent Effect in the test filed under Homo sapiens is 3.86%; in [6], 4.9%; in test [7], 16.5%; in test [8] it was -7.02%.

Regarding `COCc1nc(CNC2CCSCC2)no1`, the Percent Effect in test [1] is -6.18%; in [2], 2.7%; in [3], 1.55%; with Trypanosoma cruzi, 3.98%; in test [4], 1.75%; in [5] it was 7.36%. Also, the Percent Effect is -12.7% in the test filed under Homo sapiens, 3.72% in [6], 9.76% in test [7] and -0.943% in test [8].

Regarding `CN1CCOC(CNC(=O)CCCOCCc2ccccc2)C1` (stereo not given), the Percent Effect in test [1] is -3.33%; in test [2] it was 17.9%; in [3], -5.99%; in the test with Trypanosoma cruzi it was 9.86%; in test [4], 3.28%; in test [5] it was 9.13%. Also, the Percent Effect in the test filed under Homo sapiens was 19.5%; in [6] it was 4.31%; in test [7] it was 22.9%; in test [8], -6.94%.

As to `Cc1noc(C)c1C(=O)N1CC[C@H]2C[C@@H](c3ccncn3)O[C@@H]2C1`, the Percent Effect is -7.73% in [1]; 6.49% in [2]; 0.544% in [3]; -1.46% in the test on Trypanosoma cruzi; -2.43% in test [4]; 11.7% in [5]. Besides, the Percent Effect in the test listed under Homo sapiens was -4.26%; in test [6] it was 5.79%; in [7], 15.4%; in test [8] it was -2%.

As to `COCCN1CCCN(C(=O)NC(C)Cn2cccn2)CC1` (stereo not given), the Percent Effect in test [1] is 0.234%; in test [2], 15.6%; in test [3], -4.18%; in the test on Trypanosoma cruzi it was -8.77%; in test [4] it was 4.3%; in test [5], 10.9%. For the same compound, the Percent Effect in the test listed under Homo sapiens is 14.4%; in test [6], 5.88%; in test [7] it was 11.8%; in test [8] it was -2.79%.
